# Laboratory results from PubChem BioAssay AID1347426 (Functional Genomics Laboratory (NCATS/FGL), 2020).
# Screen size: about 31,000 sequences; about 1,400 (4.5%) were called active. Many of the other results were omitted from the sample, so actives are more common in it than they were. A number with no mark means an inactive call.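 Rule for the calls: active = median seed-adjusted z-score above 1 or below -1; inactive = the rest.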
# Assay: Novel Modifiers of Survival Motor Neuron (SMN) Protein: Gene Identification via Genome-wide siRNA Screen;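 note: luminescence tracks full-length SMN protein made from the SMN2 reporter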
# Conditions: HEK293T SMN2-luciferase reporter, siRNA knockdown, 72 h; actives lie on both sides
# Procedure, shortened: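 Luciferase signal, proportional to full-length SMN made from an SMN2 cDNA reporter in stable HEK293T cells, was read 72 h after siRNA reverse transfection. Values were expressed as MAD scores after non-targeting-control normalization and log10 conversion; seed analysis flagged off-targets.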
row,Sequence,median seed-adjusted z-score
1,GACCAGAUAUUUGCCUAUUTT against CYFIP1,-0.377
2,CCUUACGAAUCAUAAGAUATT against ZNF708,0.0562
3,GAACUAUGAAUAAAGCUUUTT against HAGHL,-0.334
4,GUAGCAGGGCUGAACCCAUTT against ZMAT5,0.292
5,CUACCAGCCCUACACCAUUTT against CCL1,0.537
6,GGAGCACAGAAUACCGGAATT against C3orf64,0.0771
7,GGUUCUUGCUUACACUCUUTT against ESSPL,0.328
8,GGUUCGUGAAGUUCGUAAATT against UTP3,-1.08 (active)
9,CUAUGAGGAAUGUCGCAGATT against XPO1,1.12 (active)
10,GGUAGAAUCUAGGUAUGCATT against RAD51,0.594
11,CGGCAGACACUGAACAUCATT against SLC6A18,0.148
12,GAAUAAGAGCACAAGUAAATT against SERPINB13,0.0593
13,CUACCUUACUUUAACAUUATT against KCNS3,0.103
14,AGCUGGUUCACGACAUGAATT against TRIP6,1.03 (active)
15,UCGUUUUUACAGAUGUUAATT against SAP18,2.14 (active)
16,GAGUCGAGUUUGAUGAAGATT against GSTA4,-0.848
17,ACCGAGACCUCAAACCUGATT against PSKH1,-2.03 (active)
18,GGUCCGCAAAGGCUUCUGATT against VWA1,0.289
19,GAAAGGCAGUUUUCGUAAATT against NXF3,0.672
20,CUCCUAAAGUGCAUCGCAATT against GUF1,0.119
21,ACAUCGCCCUUAUUGCUAUTT against FOXS1,0
22,GUAGGACUCUCAUUCGGGATT against CCND1,-0.912

row,Sequence,median seed-adjusted z-score
1,CGAGCUGACUUCAACAGGATT against STC1,-1.36 (active)
2,GAAUGAGUUUUGUCAUGGATT against SUV39H2,-0.279
3,CAGCUACGGAAGAACCUGATT against PHF21A,0.179
4,GCAUGAACCAGUUAUCACATT against SCYL2,-0.0652
5,GAGACUUUCUACAAUACUATT against EIF4A2,0
6,CCAGUGAUGUAAGUUCUUATT against GCG,-1.18 (active)
7,GACAGACUGUGCAUAUGUATT against GPR15,0.101
8,CCUAAGUUACUACUAGUAUTT against ENPP4,0
9,CAUUCUAUGGGAUACCCUATT against SYT4,-0.354
10,CCGCAUAGCUCAUAGGAUATT against SMARCA2,-0.458
11,GCGUGUUCGUGCACGUCUATT against MOBKL2A,0.268
12,GAAGCUCUACUCACAGUUUTT against GSTM2,-0.464
13,GAUCCUCAGUAAACCUAUUTT against DDX46,-1.24 (active)
14,GGCUGAAAUUGUAACCCUATT against TPD52L3,0.552
15,GGAUCUAUCUCAUCAAACATT against NDUFC1,0
16,GGACUUGGAUUAUGAACUATT against COL6A3,0.341
17,GUCUGUAACUGAGCAAGGATT against YWHAZ,0.721
18,CAAUGUUACCAAAACCGAATT against ACVR1C,-0.0005
19,GCCUGAUUCUGAGUGAUGATT against SPTLC2,0
20,GGCCUUACCCUAAAUCGAATT against RARB,0.409
21,GGAUUGAAGGUGUUCACUATT against PZP,-0.878
22,AGACCUCCUACGACAUUAATT against BOC,-0.0192

row,Sequence,median seed-adjusted z-score
1,CCAUCUAUGAGGCGGGAAATT against MFI2,0.365
2,GUCUCUGACGGGUCCAUUATT against BMP1,-0.298
3,CGAUGGGUCUGUGCACAAATT against TGM2,0.413
4,GAACUGUCGUAAACGCAAATT against NFE2L3,0.118
5,AAGUUAGUCCUAAAGUGUATT against UCHL1,-0.421
6,GAUCCGAGAUCAACACCUUTT against PIK3R3,-1.88 (active)
7,GCGGUACUUUGAGCAGUUATT against P4HA2,0
8,GUACUUUUGACAACAUUUATT against NAT13,0
9,GAGACAAAUUUGGGCCUUATT against HSF4,0.926
10,GGAGGAUAGCAGCAGAAGATT against ATP5I,-0.871
11,GGACAUUUCAUGAGUCAUUTT against 8-Mar,-0.106
12,CCACAUCAACAGUGCCUUUTT against ACOT11,0.636
13,CCUUUUUGCUGGACACUGUTT against PLEKHF1,0.055
14,CGAACGAUUUCCCAAGUUATT against NXF1,-4.46 (active)
15,GGAAUUCCGUAAAAGCAUUTT against HOXC13,-0.318
16,GAGGGACUAUUUCACGAAATT against PARD3B,0.306
17,GGAGGACAUCGACCAGAUATT against APBA1,0.305
18,GAUCAUCUCUGAAACAGCATT against GYG1,0.119
19,CCCAGUCAAUCAAAGGAAATT against CD3G,-0.0274
20,GAGUUGAAGUUAAAGUAAATT against MORF4,0.0121
21,GCAGAAAUGACACCAAUAATT against NMB,0.746
22,CCAUGUGAUUAUGUACUCATT against ELOVL4,0.166

row,Sequence,median seed-adjusted z-score
1,ACAUGUUCCUCACCUUAAATT against SLC6A1,-0.122
2,CACGAAAACUUACCCAGAATT against DGUOK,0.0168
3,GACCAUUCGUACUCCUUGUTT against THAP11,-1.36 (active)
4,CCACUAGUGAAACAACCAATT against PCLO,-0.734
5,GCAUCACCAUCCUUCCGCATT against BACE1,-0.537
6,GCCCAUCGUGCUUAAAGAATT against RASA3,0.0056
7,GCACUGAUGACAACAACUATT against HTR1F,-0.127
8,GCAAUAAGAGAGAUCAGUATT against PDSS1,-0.287
9,CCCAGUUCCUAGACUGUAUTT against MTMR8,-0.416
10,AGAUCUACCCAGACCCGGATT against TRAF4,-1.16 (active)
11,GGAACGAGAUUGUCAGAUUTT against POLR2B,-4.81 (active)
12,GAAUCGCAAGGAUAUGAUATT against MSH2,0
13,GGUCAUUGUGAAAAGUAGATT against GCLM,0.0509
14,GACGAUGAAUGAAAAGGCATT against NRBP1,-1.13 (active)
15,CUACGACGGUGAUAUUGGATT against HDAC2,-1.27 (active)
16,GGAAGGCAUUACUCACUUATT against SIRT3,-0.341
17,GAAUUAUGCUACUCGAGAATT against EIF3A,-0.689
18,GAGUGAUCAGAGACCGAAATT against IARS,-0.198
19,GAACUAAUCCUGUUCAACATT against ATXN3,0.04
20,GACACUUGCUUAGAAGUAATT against LRP12,0.416
21,GAUUCCGUCUAAUCCUAGATT against C5,0.153
22,GAACUGUGCUGAUGUGAAATT against PATE1,1.21 (active)

row,Sequence,median seed-adjusted z-score
1,GUACCGAGAGAAUAACAAATT against SYP,-0.0289
2,GAGCUGACUUCGGAACUAATT against LCN2,0.123
3,CAACUUCCACUGUUUCCGATT against RRAGC,-0.557
4,GAACCUUCGGGAGAACCUUTT against FKBPL,-1.11 (active)
5,GAACUAUGCUAUACCAGAATT against IQCH,0
6,UAAUAAUUCUCACUCCUAATT against FZD5,-0.129
7,AGAUGAUUCUAGAAUCCAATT against STK32B,0.683
8,CAGUGCAACCUGGAGAGAATT against NRBP2,0.093
9,GGUUCUAUAGCAGACAAUATT against LOC81691,-0.285
10,CCACUCCAUUGAAGAUGUATT against SREBF1,-0.0469
11,GGAGGAAGGUCUCAACGUATT against TCFL5,1.52 (active)
12,CGAGGAUAUUGACUGGGUATT against PRKCZ,-0.175
13,CAUUCGCUCUCAUACUGGATT against CTCF,-0.0821
14,UGACGACACUGACCGCAGATT against UBE2S,0.348
15,GCUAAUCCAUUUGAUGACATT against PYGO1,-1.23 (active)
16,GGAACAGCGCAGUACGUUUTT against PDPK1,0.0807
17,GGAAUUCCAGUAACGAUGATT against RNF149,-0.17
18,CUAAAGAGGUCAACAUUGATT against RGS16,0
19,GCACGGUAAUUUUGACAGUTT against CD302,0.0818
20,GUGCGAAAGAGAAUCUUAATT against SPIRE1,0.336
